Test results from PubChem BioAssay.
Values joined by “and” are separate entries in the source; they are usually repeats but may differ in a detail not shown here. Identical values can stand only once. Active and inactive are the calls of the source.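 The calls were made as follows: active = compounds whose cell count with miR-34 switched on is under 0.7 times the count with it off; inactive = the rest.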

Experiment: sensitizers of A549 cells to miR-34 induction, primary screen, imaging, A549 dox-inducible miR-34, nuclei and caspase counts (AID 1347080); also: test concentration not given here
Conditions: A549 miR-34 inducible, Hoechst nuclei count, 48 h; stronger effect = lower value; cell number ratio, induced over uninduced

Compound | fold change
OCC(O)CN1CCN(c2ccccc2)CC1 (stereo not drawn) | 0.91 (inactive) and 0.902 (inactive) and 0.934 (inactive)
Cc1c(C(N)=O)cc([N+](=O)[O-])cc1[N+](=O)[O-] | 1.04 (inactive)
CCN(CCCCOC(=O)c1ccc(OC)c(OC)c1)C(C)Cc1ccc(OC)cc1 (stereo not drawn) | 0.98 (inactive) and 0.929 (inactive)

Same assay, conditions: A549 miR-34 inducible, Hoechst nuclei count, 48 h; measured here: relative caspase fold change +Dox/-Dox

Compound | fold change
CC1CC(OC(=O)C(O)c2ccccc2)CC(C)(C)N1C (stereo not drawn) | 1.56
O=C(O)c1ccccc1OP(=O)(O)O | 1.05
Cc1ccnc(NS(=O)(=O)c2ccc(N)cc2)n1 | 1.08 and 0.734 and 2.66
Cc1c(NC(C)C)c(=O)n(-c2ccccc2)n1C | 1.14
Nc1ccc(S(=O)(=O)Nc2cnc3ccccc3n2)cc1 | 0.858 and 3.15
COc1ccc(C(=O)c2ccccc2O)c(O)c1 | 1.04 and 0.52
CC(=O)[C@@]1(O)CC[C@H]2[C@@H]3C[C@H](C)C4=CC(=O)C=C[C@]4(C)[C@@]3(F)[C@@H](O)C[C@@]21C | 1.39
Nc1c2ccccc2nc2ccccc12 | 1
COc1c2occc2c(OC)c2c(=O)cc(C)oc12 | 1.18
O=C(O)CCCC[C@@H]1SC[C@@H]2NC(=O)N[C@@H]21 | 1.66
COc1cnc(NS(=O)(=O)c2ccc(N)cc2)nc1 | 1.15 and 0.841 and 2.64
Nc1ncnc2nc[nH]c12 | 0.822 and 4.73
CCCCOC(=O)c1ccc(N)cc1 | 1.56 and 1.88
NS(=O)(=O)c1cc2c(cc1Cl)NC(CSCc1ccccc1)=NS2(=O)=O | 1.39 and 1.03
Nc1nc2c(c(=O)[nH]1)N(C=O)C(CNc1ccc(C(=O)N[C@@H](CCC(=O)O)C(=O)O)cc1)CN2 (stereo partly drawn) | 0.756 and 0.824
CCCCC(CC)CN1CN(CC(CC)CCCC)CC(C)(N)C1 (stereo not drawn) | 1.46
C[C@H](N)[C@H](O)c1cccc(O)c1 | 1.15 and 3.09
NC(=O)NC1NC(=O)NC1=O (stereo not drawn) | 1.05 and 3.99
C[N+]12CCC(CC1)C(OC(=O)C(O)(c1ccccc1)c1ccccc1)C2 (stereo not drawn) | 1.4 and 1.29
O=C(O)c1ccccc1O | 0.622 and 2.5

Compound | fold change
CCOc1ccc(Cc2nccc3cc(OCC)c(OCC)cc23)cc1OCC | 1.32
C[C@@H]1C[C@H]2[C@@H]3C[C@H](F)C4=CC(=O)C=C[C@]4(C)[C@@]3(F)[C@@H](O)C[C@]2(C)[C@@]1(O)C(=O)CO | 1.53
Oc1c(Br)cc(Br)c2cccnc12 | 0.803
Cc1c(Nc2ncccc2C(=O)O)cccc1C(F)(F)F | 1.09 and 0.676 and 4.07
CCN(CC)CCNC(=O)c1cc(Br)c(N)cc1OC | 1.23
CCCCN(CCCC)CCCOC(=O)c1ccc(N)cc1 | 2.02 and 4.13
O=C(O)c1ccccc1C(=O)Nc1ccc(S(=O)(=O)Nc2nccs2)cc1 | 1.08 and 2.76
CCC(Cc1c(I)cc(I)c(N)c1I)C(=O)O (stereo not drawn) | 0.773 and 3.75
Nc1ccc(S(=O)(=O)Nc2nccs2)cc1 | 1.04 and 0.824 and 4.44
Nc1ccc(S(=O)(=O)NC(=O)c2ccccc2)cc1 | 1.13 and 2.49
CN1[C@@H]2CC[C@H]1CC(OC(=O)C(O)c1ccccc1)C2 (stereo partly drawn) | 1.3
CCOC(=O)c1ccc(N)cc1 | 1.13 and 0.443 and 0.967
CC(NCCC(c1ccccc1)c1ccccc1)c1ccccc1 (stereo not drawn) | 1.46
CCN1CCCC(OC(=O)C(c2ccccc2)c2ccccc2)C1 (stereo not drawn) | 0.865 and 4.46
CCCCc1nc(Cl)c(CO)n1Cc1ccc(-c2ccccc2-c2nn[nH]n2)cc1 | 0.724 and 6.97
CC1(C)O[C@@H]2C[C@H]3[C@@H]4C[C@H](F)C5=CC(=O)CC[C@]5(C)[C@H]4[C@@H](O)C[C@]3(C)[C@]2(C(=O)CO)O1 | 0.796
COc1cc(NS(=O)(=O)c2ccc(N)cc2)ncn1 | 1.06 and 3.99
OCC(O)CN1CCN(c2ccccc2)CC1 (stereo not drawn) | 1.09 and 0.695 and 0.504
Cc1c(C(N)=O)cc([N+](=O)[O-])cc1[N+](=O)[O-] | 1.27
CCN(CCCCOC(=O)c1ccc(OC)c(OC)c1)C(C)Cc1ccc(OC)cc1 (stereo not drawn) | 1.13 and 3.04

Same assay, conditions: A549 miR-34 inducible, Hoechst nuclei count, 48 h; measured here: total cells with miR-34 induction; stronger effect = lower value

Compound | cell count
CC1CC(OC(=O)C(O)c2ccccc2)CC(C)(C)N1C (stereo not drawn) | 7700
O=C(O)c1ccccc1OP(=O)(O)O | 9100
Cc1ccnc(NS(=O)(=O)c2ccc(N)cc2)n1 | 8890 and 7940 and 11400
Cc1c(NC(C)C)c(=O)n(-c2ccccc2)n1C | 8020
Nc1ccc(S(=O)(=O)Nc2cnc3ccccc3n2)cc1 | 8790 and 11400
COc1ccc(C(=O)c2ccccc2O)c(O)c1 | 8680 and 11300
CC(=O)[C@@]1(O)CC[C@H]2[C@@H]3C[C@H](C)C4=CC(=O)C=C[C@]4(C)[C@@]3(F)[C@@H](O)C[C@@]21C | 6290
Nc1c2ccccc2nc2ccccc12 | 782
COc1c2occc2c(OC)c2c(=O)cc(C)oc12 | 8440
O=C(O)CCCC[C@@H]1SC[C@@H]2NC(=O)N[C@@H]21 | 8760
COc1cnc(NS(=O)(=O)c2ccc(N)cc2)nc1 | 9880 and 7410 and 11400
Nc1ncnc2nc[nH]c12 | 8220 and 12600
CCCCOC(=O)c1ccc(N)cc1 | 6730 and 8980
NS(=O)(=O)c1cc2c(cc1Cl)NC(CSCc1ccccc1)=NS2(=O)=O | 8870 and 9840
Nc1nc2c(c(=O)[nH]1)N(C=O)C(CNc1ccc(C(=O)N[C@@H](CCC(=O)O)C(=O)O)cc1)CN2 (stereo partly drawn) | 9140 and 10900
CCCCC(CC)CN1CN(CC(CC)CCCC)CC(C)(N)C1 (stereo not drawn) | 8130
C[C@H](N)[C@H](O)c1cccc(O)c1 | 9120 and 10800
NC(=O)NC1NC(=O)NC1=O (stereo not drawn) | 8140 and 12000
C[N+]12CCC(CC1)C(OC(=O)C(O)(c1ccccc1)c1ccccc1)C2 (stereo not drawn) | 8530 and 9960
O=C(O)c1ccccc1O | 8100 and 11600

Compound | cell count
CCOc1ccc(Cc2nccc3cc(OCC)c(OCC)cc23)cc1OCC | 5900
C[C@@H]1C[C@H]2[C@@H]3C[C@H](F)C4=CC(=O)C=C[C@]4(C)[C@@]3(F)[C@@H](O)C[C@]2(C)[C@@]1(O)C(=O)CO | 6000
Oc1c(Br)cc(Br)c2cccnc12 | 7880
Cc1c(Nc2ncccc2C(=O)O)cccc1C(F)(F)F | 7890 and 7810 and 10300
CCN(CC)CCNC(=O)c1cc(Br)c(N)cc1OC | 8310
CCCCN(CCCC)CCCOC(=O)c1ccc(N)cc1 | 8920 and 11400
O=C(O)c1ccccc1C(=O)Nc1ccc(S(=O)(=O)Nc2nccs2)cc1 | 8730 and 11300
CCC(Cc1c(I)cc(I)c(N)c1I)C(=O)O (stereo not drawn) | 9300 and 9110
Nc1ccc(S(=O)(=O)Nc2nccs2)cc1 | 8630 and 7440 and 10900
Nc1ccc(S(=O)(=O)NC(=O)c2ccccc2)cc1 | 7780 and 10600
CN1[C@@H]2CC[C@H]1CC(OC(=O)C(O)c1ccccc1)C2 (stereo partly drawn) | 8240
CCOC(=O)c1ccc(N)cc1 | 7670 and 8350 and 9530
CC(NCCC(c1ccccc1)c1ccccc1)c1ccccc1 (stereo not drawn) | 2830
CCN1CCCC(OC(=O)C(c2ccccc2)c2ccccc2)C1 (stereo not drawn) | 9410 and 10800
CCCCc1nc(Cl)c(CO)n1Cc1ccc(-c2ccccc2-c2nn[nH]n2)cc1 | 7690 and 9920
CC1(C)O[C@@H]2C[C@H]3[C@@H]4C[C@H](F)C5=CC(=O)CC[C@]5(C)[C@H]4[C@@H](O)C[C@]3(C)[C@]2(C(=O)CO)O1 | 4730
COc1cc(NS(=O)(=O)c2ccc(N)cc2)ncn1 | 9390 and 12000
OCC(O)CN1CCN(c2ccccc2)CC1 (stereo not drawn) | 7870 and 8950 and 8400
Cc1c(C(N)=O)cc([N+](=O)[O-])cc1[N+](=O)[O-] | 8930
CCN(CCCCOC(=O)c1ccc(OC)c(OC)c1)C(C)Cc1ccc(OC)cc1 (stereo not drawn) | 7620 and 11300
